Molecules are shown by their SMILES. “And” between values parts separate entries of the source, which are not always exact repeats. Equal entries are not always repeated. Among all 360,000 compounds or so, about 4,200 (1.2%) were called active. Many of the other results were omitted from the sample, so actives are more common in it than they were. A number with no mark means an inactive call.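 How the source made its calls: active means mean replicate inhibition at least 60% with every replicate also reaching 60%; inconclusive means only one of the two criteria is met; inactive means mean below 60% and not all replicates reaching 60%.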

This experiment in a line: PAX8 transcriptional activity inhibition in RMG-I – RMG-I cells, luciferase, single concentration, primary screen (AID 652154).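 Further: luciferase light reporting Pax8 driven TPO promoter activity; plate controls were median of neutral control wells for no effect and mitoxantrone controls for full effect.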 The note with it: RMG-I TPO-luciferase reporter, SteadyGlo, 24 h; at 12.6 µM; active compounds read high. In general terms: In a reporter assay the amount or activity of a reporter protein is the signal.
As usually defined, the inhibition is the drop in the measured response relative to a control, in per cent. On to `O=C(C[C@@H]1C=C[C@H](NC(=O)CN2CCOCC2)[C@@H](CO)O1)NC1CCC1`, for which the inhibition is -5.79%.
`O=C(Nc1cccc([N+](=O)[O-])c1)N1CCc2ccccc2C1`: the inhibition is -115%.
Take `COc1ccc(CNC(=O)CN2C(=O)c3ccccc3S2(=O)=O)cc1`: the inhibition was 75.6% (active).
As to `Cc1ccccc1-c1ccc([C@@H]2[C@H](CO)N3CCCCN(S(=O)(=O)c4ccc(F)cc4)C[C@@H]23)cc1`, the inhibition is -34.4%.
Turning to `CO[C@@H]1CC[C@H]2CCN(C)C(=O)C[C@@H](c3ccccc3)CN(C)C(=O)c3cc(C#N)ccc3OC[C@@H]1O2`, the inhibition was 5.74%.
On to `CCCC#Cc1ccc([C@H]2[C@@H](CO)N3CCCCN(S(=O)(=O)CC)C[C@H]23)cc1`, for which the inhibition was 6.07%.
For `Cc1ccccc1S(=O)(=O)N1CC(=O)N2[C@H](CO)[C@H](c3ccc(C#CC4CC4)cc3)[C@@H]2C1`, the inhibition was -7.36%.
For `CN(Cc1ccc(F)cc1)C(=O)CN1C(=O)c2ccccc2S1(=O)=O`, the inhibition is -2.85%.
In the case of `CCS(=O)(=O)N1[C@H](C#N)[C@H](c2ccc(-c3cccc(F)c3)cc2)[C@@H]1CO` it was -12.2%.
For `CCC(=O)c1ccc(OC(=O)/C=C/c2cc(OC)c(OC)c(OC)c2)cc1`, the inhibition was -5.71%.
As to `CC(=O)Nc1ccc2c(c1)C(=O)N(C)[C@@H]1CC[C@@H](CC(=O)NCC3CCCCC3)O[C@@H]1CO2`, the inhibition is -4.32%.
For `C[C@@H]1CN([C@@H](C)CO)C(=O)c2c(c3ccccc3n2C)-c2ccccc2CO[C@@H]1CN(C)S(=O)(=O)c1cccs1`, the inhibition was 12.1%.
In the case of `C[C@@H]1CCCCO[C@H](CN(C)C(=O)Nc2ccc(C(F)(F)F)cc2)[C@@H](C)CN([C@@H](C)CO)C(=O)c2cc(NS(=O)(=O)c3cccs3)ccc2O1` it was 80.1% (active).
`Cc1cccc(CS(=O)(=O)c2ncc(Cl)c(C(=O)Nc3ccc(F)cc3)n2)c1`: the inhibition was 96.3% (active).
In the case of `O=C(OCC(=O)N1CCN(C(=O)c2ccco2)CC1)c1c(Cl)cccc1Cl` it was -6.1%; in that of `O=C(c1ccncc1)N1C[C@@H]2[C@H](c3ccccc31)[C@H](CO)N2C(=O)c1ccncc1`, -12.9%.
In the case of `O=C(C(=O)N1CCC(CNS(=O)(=O)Cc2ccccc2)CC1)c1cc2ccccc2o1` it was 10%; in that of `CCN(CC)CCN(C(=O)c1ccc2c(c1)CCCC2)c1nc2c(OC)cccc2s1`, 14.3%; in that of `CCC(=O)N(C)C[C@@H]1Oc2ncc(C#C[C@H](C)O)cc2C(=O)N([C@@H](C)CO)C[C@@H]1C`, -26.1%.
With `COc1ccc(C(C#N)=C2C=CC(=NO)c3ccccc32)cc1`, the inhibition is 70.5% (active).
Regarding `CCCNC(=O)N1CC2(C1)[C@@H](c1ccccc1)[C@@H](CO)N2C(=O)CC1CC1`, the inhibition is -12.2%.
In the case of `N/C(=N\OS(=O)(=O)c1cccc([N+](=O)[O-])c1)c1ccncc1` it was 134% (active); in that of `OC[C@@H]1CN(Cc2cccs2)C[C@H](n2cnc3c(NC4CCCC4)ncnc32)O1`, -6.69%; in that of `O=C(N[C@@H]1CC[C@@H](CCNS(=O)(=O)c2ccccc2Cl)O[C@@H]1CO)c1ccccc1`, -1.25%.
In the case of `O=C(CCS(=O)(=O)c1ccccc1)Nc1nc2c(s1)CCCC2`, the inhibition is 51.3%.
On to `COc1ccc(NC(=O)Nc2ccc3c(c2)C(=O)N([C@H](C)CO)C[C@@H](C)[C@H](CN(C)Cc2ccc(Cl)c(Cl)c2)OCCCC[C@@H](C)O3)cc1`, for which the inhibition is 57.5%.
To `Cc1cccc(-c2ccc(C3[C@@H]4CN(C(=O)Nc5ccc(C(F)(F)F)cc5)C[C@H]3N4)cc2)c1` (some centres not stated) belongs 116% (active) and 119% (active); to `O=C(C1CCCCC1)N1C[C@@H]2N[C@H](C1)C2c1ccc(-c2cccc(F)c2)cc1` (some centres not stated), -14.7% and -21.2%; to `COc1cc2ccccc2cc1C(=O)Nc1ccccc1C`, -95.1%.
Take `C[C@@H]1CN([C@@H](C)CO)C(=O)c2cc(NC(=O)Nc3cccc4ccccc34)ccc2O[C@@H](C)CCCCO[C@H]1CN(C)Cc1ccccc1`: the inhibition is -1.82%.
Take `O=C(C[C@H]1C=C[C@H](NC(=O)CC2CC2)[C@H](CO)O1)NCc1ccc(Cl)cc1`: the inhibition was 0.511%.
Take `Cc1cc(C)n2nc(SCC(N)=O)nc2n1`: the inhibition is -3.44%.
To `O=C(CCc1c[nH]c2ccccc12)NCCOc1ccccc1` belongs -5.95%.
As to `C[C@@H]1CN([C@H](C)CO)C(=O)c2cccc(NS(=O)(=O)c3ccccc3)c2O[C@@H]1CN(C)Cc1ccc(C(=O)O)cc1`, the inhibition is 14.1%.
For the compound `CNC(=O)C[C@@H]1CC[C@@H]2[C@@H](COc3ccc(NC(=O)c4ccc(F)cc4)cc3C(=O)N2C)O1`, the inhibition was -7.92%.
As to `O=C(c1ccc(F)cc1)N1CC(=O)N2[C@@H](CO)[C@@H](c3ccc(C#Cc4ccc(F)cc4)cc3)[C@@H]2C1`, the inhibition was 87.7% (active).
As for `O=C(O)c1cc(S(=O)(=O)N(Cc2ccccc2)c2cccc(C(F)(F)F)c2)ccc1Cl`, the inhibition is -20%.
For the compound `O=C(CC1CC1)N1CC[C@@H]2[C@H](CO)Nc3ccc(-c4ccc(F)cc4)cc3[C@@H]21`, the inhibition was 14%.
Turning to `Cc1onc(C(=O)NN)c1C(=O)N1CCN(C(c2ccccc2)c2ccccc2)CC1`, the inhibition is 17.8%.
For the compound `CCCNC(=O)N[C@@H]1CC[C@@H](CCn2cc(C3CC3)nn2)O[C@@H]1CO`, the inhibition is 3.4%.
Take `C=CCn1c(C)cc(C2=NNC(=NCC)SC2)c1C`: the inhibition was 107% (active).
As for `Cn1cnc(CCNC(=O)C[C@H]2CC[C@@H]3[C@H](COC[C@@H](O)CN3C(=O)Nc3ccc(Cl)cc3)O2)c1`, the inhibition is -17.8%.

Source of the values: PubChem BioAssay AID652154 (Broad Institute, 2013).
